# PubChem BioAssay (EPA / NIEHS)
# Inconclusive results are not listed. Activity calls are given as the source filed them. Rule for the calls: active = hit-call score of the fitted dose curve at least 0.9, where 1 is the maximum; inconclusive = response in the unintended direction; inactive = score below 0.9.
# Key:
# [1] = target: sheep Cyclooxygenase-1 (Cox1), PTGS1 (gene 443551) (UniProt P05979); assay: NVS_ENZ_oCOX1: NovaScreen (NVS) Enzymatic Assay for sheep Cyclooxygenase-1 (Cox1) (AID 2283239);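 note: actives reduce cyclooxygenase activity so potencies are for inhibitors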
# In short: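 Absorbance read-out of cyclooxygenase activity in a cell-free preparation from sheep seminal vesicles, taken 0.66 hour after dosing. Initial testing was in duplicate at 25 uM, and confirmatory testing was run in concentration series.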
# [2] = target: human Vascular Endothelial Growth Factor Receptor 2 (VEGFR2), KDR (gene 3791) (UniProt P35968); assay: NVS_ENZ_hVEGFR2: NovaScreen (NVS) Enzymatic Assay for human Vascular Endothelial Growth Factor Receptor 2 (VEGFR2) (AID 2283230)
# In short: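 Cell-free recombinant VEGFR2 kinase, fluorescent substrate with electrophoretic mobility-shift separation; read 1 h after dosing. Screened at 25 uM in duplicate, hits to concentration-response up to 50 uM; loss-of-signal versus DMSO.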
# [3] = target: human Adenosine A2a Receptor (AdoRA2a), ADORA2A (gene 135) (UniProt P29274); assay: NVS_GPCR_hAdoRA2a: NovaScreen (NVS) G Protein-Coupled Receptor Assay for human Adenosine A2a Receptor (AdoRA2a) (AID 2283256)
# In short: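 Cell-free radioligand binding on membranes from HEK293 expressing the receptor; competitive displacement read 1.5 h after dosing by filter-based scintillation counting. Primary screen in duplicate at 25 uM; actives followed in concentration series, with DMSO as baseline.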
# [4] = target: guinea pig Leukotriene D4 Receptor (LTD4), CYSLTR1 (gene 100135514) (UniProt Q2NNR5); assay: NVS_GPCR_gLTD4: NovaScreen (NVS) G Protein-Coupled Receptor Assay for guinea pig Leukotriene D4 Receptor (LTD4) (AID 2283248)
# In short: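 Radioligand displacement on guinea pig lung membranes, 1 h incubation, filtration and scintillation counting; DMSO as negative control. Duplicate 25 uM primary screen, then singleton concentration-response up to 50 uM.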
# [5] = target: guinea pig Opioid, Kappa 1 Receptor (OpiateK), OPRK1 (gene 100135587) (UniProt P41144); assay: NVS_GPCR_gOpiateK: NovaScreen (NVS) G Protein-Coupled Receptor Assay for guinea pig Opioid, Kappa 1 Receptor (OpiateK) (AID 2283252);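 note: radioligand displacement from kappa opioid receptor in guinea pig cerebellar membranes; active means reduced radioligand binding relative to DMSO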
# In short: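 Signal is scintillation counts of filter-trapped radioligand bound to guinea pig cerebellar membrane receptor, measured 2 hours post-dosing. Activity is loss of binding versus DMSO, first at 25 uM in duplicate, then as concentration series for actives.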
# [6] = target: human Adenosine A1 Receptor (AdoRA1), ADORA1 (gene 134) (UniProt P30542); assay: NVS_GPCR_hAdoRA1: NovaScreen (NVS) G Protein-Coupled Receptor Assay for human Adenosine A1 Receptor (AdoRA1) (AID 2283254)
# In short: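 Each chemical is first tested twice at 25 uM, actives later in dilution series, against a radioligand bound to human cortex membranes; after 1 h, filter-retained counts are compared with DMSO controls, lower signal indicating displacement.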
# [7] = test system: rat Monoamine Oxidase, MAO-A, Central (MAOAC), gene 29253; assay: NVS_ENZ_rMAOAC: NovaScreen (NVS) Enzymatic Assay for rat Monoamine Oxidase, MAO-A, Central (MAOAC) (AID 2283243);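 note: potency refers to inhibition seen as signal drop below DMSO baseline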
# In short: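 Rat brain tissue extract served as the cell-free enzyme source; activity was measured by radiometric scintillation counting 1.5 hours after compound addition. Loss of signal relative to DMSO baseline indicated inhibition; primary screen at 25 uM in duplicate.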
# [8] = target: human Serotonin, 5-Hydroxytryptamine Receptor 2A (5HT2A), HTR2A (gene 3356) (UniProt P28223); assay: NVS_GPCR_h5HT2A: NovaScreen (NVS) G Protein-Coupled Receptor Assay for human Serotonin, 5-Hydroxytryptamine Receptor 2A (5HT2A) (AID 2283249)
# In short: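 Human cortex membranes, cell-free radioligand binding; filter-based scintillation read 1.5 h after dosing. Duplicate screen at 25 uM first; displacement of specific binding (loss of signal) versus DMSO.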
# [9] = test system: bovine Angiotensin II Receptor Type 2 (AT2), gene 407157; assay: NVS_GPCR_bAT2: NovaScreen (NVS) G Protein-Coupled Receptor Assay for bovine Angiotensin II Receptor Type 2 (AT2) (AID 2283240)
# In short: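 Radioligand displacement on bovine cerebellar membranes, 1 hour incubation, filter-based scintillation counting; loss of signal vs DMSO. Duplicate single-point screen at 25 uM, then concentration-response to 50 uM maximum.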
# [10] = test system: guinea pig Leukotriene B4 Receptor (LTB4), gene 100379538; assay: NVS_GPCR_gLTB4: NovaScreen (NVS) G Protein-Coupled Receptor Assay for guinea pig Leukotriene B4 Receptor (LTB4) (AID 2283247)
# In short: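 Radioligand displacement on guinea pig spleen membranes, filter-based scintillation counting 2 h after dosing. Primary duplicate single point at 25 uM; hits over threshold (e.g. 30% inhibition) run in concentration-response up to 50 uM, DMSO baseline.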
# [11] = target: human Serotonin, 5-Hydroxytryptamine Receptor 5A (5HT5A), HTR5A (gene 3361) (UniProt P47898); assay: NVS_GPCR_h5HT5A: NovaScreen (NVS) G Protein-Coupled Receptor Assay for human Serotonin, 5-Hydroxytryptamine Receptor 5A (5HT5A) (AID 2283251)
# In short: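 Cell-free radioligand displacement binding on HEK293-derived membrane protein, 1 h incubation, filter-based scintillation counting. Primary screen in duplicate at 25 uM, actives followed in concentration series; loss of signal fitted versus DMSO.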
# [12] = target: human Serotonin, 5-Hydroxytryptamine Receptor 7 (5HT7), HTR7 (gene 3363) (UniProt P34969); assay: NVS_GPCR_h5HT7: NovaScreen (NVS) G Protein-Coupled Receptor Assay for human Serotonin, 5-Hydroxytryptamine Receptor 7 (5HT7) (AID 2283255);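 note: hits reduce specific radioligand binding relative to DMSO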
# In short: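 Radioligand displacement on membranes from CHO cells expressing human 5HT7, 1 h incubation, filter-based scintillation counting. Primary screen used a single 25 uM concentration in duplicate; actives were followed up in concentration series.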
# [13] = target: human Adrenergic, Beta 1 Receptor (Adrb1), ADRB1 (gene 153) (UniProt P08588); assay: NVS_GPCR_hAdrb1: NovaScreen (NVS) G Protein-Coupled Receptor Assay for human Adrenergic, Beta 1 Receptor (Adrb1) (AID 2283258)
# In short: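 Cell-free radioligand displacement on receptor from human neuroepithelioma cells; 2 h after dosing, filter-based scintillation counting. Primary screen in duplicate at 25 uM, actives retested in concentration series; loss of signal vs DMSO baseline.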
# [14] = target: human Adrenergic, Alpha 2c Receptor (Adra2C), ADRA2C (gene 152) (UniProt P18825); assay: NVS_GPCR_hAdra2C: NovaScreen (NVS) G Protein-Coupled Receptor Assay for human Adrenergic, Alpha 2c Receptor (Adra2C) (AID 2283259)
# In short: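 Radioligand binding on Sf9-expressed receptor membranes, 1 h after chemical dosing, filter-based scintillation read-out. Loss of binding fitted positively versus DMSO; primary duplicate screen at 25 uM, actives retested in concentration series.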
# Sequence of guinea pig Leukotriene D4 Receptor (LTD4), CYSLTR1 (gene 100135514) (Q2NNR5 whole entry, looked up): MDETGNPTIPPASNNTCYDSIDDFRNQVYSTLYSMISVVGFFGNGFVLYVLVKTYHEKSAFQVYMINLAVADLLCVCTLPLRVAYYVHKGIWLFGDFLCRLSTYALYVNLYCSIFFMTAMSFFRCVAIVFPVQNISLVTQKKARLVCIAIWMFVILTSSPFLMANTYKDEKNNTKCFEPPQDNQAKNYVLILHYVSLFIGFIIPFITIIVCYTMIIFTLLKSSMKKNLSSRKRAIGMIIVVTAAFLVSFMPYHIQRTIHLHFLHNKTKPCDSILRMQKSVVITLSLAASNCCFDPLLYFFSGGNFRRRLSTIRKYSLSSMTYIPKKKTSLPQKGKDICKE
# Sequence of guinea pig Opioid, Kappa 1 Receptor (OpiateK), OPRK1 (gene 100135587) (P41144 whole entry, looked up): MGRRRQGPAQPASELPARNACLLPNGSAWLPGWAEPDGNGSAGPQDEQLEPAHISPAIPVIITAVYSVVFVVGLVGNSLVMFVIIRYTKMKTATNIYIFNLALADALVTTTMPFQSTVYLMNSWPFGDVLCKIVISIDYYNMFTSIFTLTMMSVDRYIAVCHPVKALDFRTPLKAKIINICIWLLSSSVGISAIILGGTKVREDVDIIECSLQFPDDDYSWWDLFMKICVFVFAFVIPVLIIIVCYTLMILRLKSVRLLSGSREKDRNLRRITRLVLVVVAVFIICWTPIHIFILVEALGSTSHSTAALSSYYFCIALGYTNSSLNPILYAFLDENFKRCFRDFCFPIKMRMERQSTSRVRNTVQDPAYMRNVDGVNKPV
# Sequence of human Vascular Endothelial Growth Factor Receptor 2 (VEGFR2), KDR (gene 3791) (P35968 whole entry, looked up): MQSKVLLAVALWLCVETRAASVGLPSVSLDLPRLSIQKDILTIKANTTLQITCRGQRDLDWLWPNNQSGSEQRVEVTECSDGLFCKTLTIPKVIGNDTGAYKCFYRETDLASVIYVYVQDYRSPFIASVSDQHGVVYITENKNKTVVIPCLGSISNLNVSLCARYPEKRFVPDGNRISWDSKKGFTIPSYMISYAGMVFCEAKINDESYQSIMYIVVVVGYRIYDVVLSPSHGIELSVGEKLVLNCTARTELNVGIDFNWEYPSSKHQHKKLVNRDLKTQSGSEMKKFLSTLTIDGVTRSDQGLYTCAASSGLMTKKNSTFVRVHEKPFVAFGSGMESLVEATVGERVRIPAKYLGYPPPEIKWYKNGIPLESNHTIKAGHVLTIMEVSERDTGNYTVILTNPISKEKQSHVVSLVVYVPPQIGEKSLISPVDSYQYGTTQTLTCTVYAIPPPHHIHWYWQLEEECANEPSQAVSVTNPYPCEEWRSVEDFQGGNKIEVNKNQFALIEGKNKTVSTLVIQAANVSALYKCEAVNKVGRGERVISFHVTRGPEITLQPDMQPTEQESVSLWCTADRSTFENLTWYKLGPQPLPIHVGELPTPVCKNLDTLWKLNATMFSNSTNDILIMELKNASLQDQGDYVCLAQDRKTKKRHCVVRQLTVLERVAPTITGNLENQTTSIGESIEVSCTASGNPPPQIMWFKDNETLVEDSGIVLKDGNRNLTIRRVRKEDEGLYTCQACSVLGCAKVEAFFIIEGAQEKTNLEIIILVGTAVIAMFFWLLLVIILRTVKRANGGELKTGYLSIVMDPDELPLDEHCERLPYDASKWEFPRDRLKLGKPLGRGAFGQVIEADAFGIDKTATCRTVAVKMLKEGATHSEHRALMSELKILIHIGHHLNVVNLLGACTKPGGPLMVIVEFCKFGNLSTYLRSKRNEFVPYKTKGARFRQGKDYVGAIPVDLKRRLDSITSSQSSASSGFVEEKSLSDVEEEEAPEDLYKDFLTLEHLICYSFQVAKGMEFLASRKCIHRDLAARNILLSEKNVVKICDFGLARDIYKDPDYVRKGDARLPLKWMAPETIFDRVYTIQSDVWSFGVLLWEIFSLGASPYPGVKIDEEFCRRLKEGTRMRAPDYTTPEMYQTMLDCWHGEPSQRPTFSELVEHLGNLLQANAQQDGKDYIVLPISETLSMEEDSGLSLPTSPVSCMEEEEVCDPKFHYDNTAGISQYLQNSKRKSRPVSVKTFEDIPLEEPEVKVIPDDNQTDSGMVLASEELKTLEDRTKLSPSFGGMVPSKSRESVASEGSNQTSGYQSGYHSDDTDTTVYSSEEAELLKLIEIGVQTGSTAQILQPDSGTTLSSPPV
# Sequence of sheep Cyclooxygenase-1 (Cox1), PTGS1 (gene 443551) (P05979 whole entry, looked up): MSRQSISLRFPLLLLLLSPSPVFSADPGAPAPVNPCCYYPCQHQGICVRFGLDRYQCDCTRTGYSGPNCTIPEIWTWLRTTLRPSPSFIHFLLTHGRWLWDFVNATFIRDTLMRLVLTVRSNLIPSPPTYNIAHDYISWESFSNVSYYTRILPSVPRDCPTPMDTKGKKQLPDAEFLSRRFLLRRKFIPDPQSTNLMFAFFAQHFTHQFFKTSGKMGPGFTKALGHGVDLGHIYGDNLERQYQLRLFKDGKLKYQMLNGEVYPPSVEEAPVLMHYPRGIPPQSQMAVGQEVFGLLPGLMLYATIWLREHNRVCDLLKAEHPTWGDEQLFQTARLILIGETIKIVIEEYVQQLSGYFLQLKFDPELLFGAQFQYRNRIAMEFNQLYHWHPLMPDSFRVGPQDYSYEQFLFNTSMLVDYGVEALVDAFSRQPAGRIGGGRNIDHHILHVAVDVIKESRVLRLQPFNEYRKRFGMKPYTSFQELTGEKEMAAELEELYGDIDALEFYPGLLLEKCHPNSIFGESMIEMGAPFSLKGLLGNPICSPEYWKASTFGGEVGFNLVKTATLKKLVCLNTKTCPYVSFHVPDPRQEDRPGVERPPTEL
# Sequence of human Adenosine A1 Receptor (AdoRA1), ADORA1 (gene 134) (P30542 whole entry, looked up): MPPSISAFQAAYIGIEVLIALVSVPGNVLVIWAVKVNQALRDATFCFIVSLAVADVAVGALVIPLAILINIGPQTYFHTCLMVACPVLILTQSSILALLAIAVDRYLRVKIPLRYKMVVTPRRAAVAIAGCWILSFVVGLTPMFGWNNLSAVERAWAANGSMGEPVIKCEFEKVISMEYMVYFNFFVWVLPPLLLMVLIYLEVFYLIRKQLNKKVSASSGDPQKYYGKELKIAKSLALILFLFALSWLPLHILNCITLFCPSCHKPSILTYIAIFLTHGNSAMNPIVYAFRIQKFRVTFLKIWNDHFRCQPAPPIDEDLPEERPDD
# Sequence of human Adenosine A2a Receptor (AdoRA2a), ADORA2A (gene 135) (P29274 whole entry, looked up): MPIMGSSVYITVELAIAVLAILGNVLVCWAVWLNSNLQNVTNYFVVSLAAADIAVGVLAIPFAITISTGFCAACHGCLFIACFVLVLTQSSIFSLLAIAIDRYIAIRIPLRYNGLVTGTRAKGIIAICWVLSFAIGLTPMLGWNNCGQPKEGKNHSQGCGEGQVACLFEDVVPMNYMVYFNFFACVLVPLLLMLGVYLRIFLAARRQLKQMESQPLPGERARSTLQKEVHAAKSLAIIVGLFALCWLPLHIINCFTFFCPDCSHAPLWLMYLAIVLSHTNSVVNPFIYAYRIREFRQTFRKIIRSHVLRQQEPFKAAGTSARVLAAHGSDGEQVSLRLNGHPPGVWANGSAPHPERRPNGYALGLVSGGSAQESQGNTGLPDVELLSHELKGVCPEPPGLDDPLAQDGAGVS
# Sequence of human Serotonin, 5-Hydroxytryptamine Receptor 2A (5HT2A), HTR2A (gene 3356) (P28223 whole entry, looked up): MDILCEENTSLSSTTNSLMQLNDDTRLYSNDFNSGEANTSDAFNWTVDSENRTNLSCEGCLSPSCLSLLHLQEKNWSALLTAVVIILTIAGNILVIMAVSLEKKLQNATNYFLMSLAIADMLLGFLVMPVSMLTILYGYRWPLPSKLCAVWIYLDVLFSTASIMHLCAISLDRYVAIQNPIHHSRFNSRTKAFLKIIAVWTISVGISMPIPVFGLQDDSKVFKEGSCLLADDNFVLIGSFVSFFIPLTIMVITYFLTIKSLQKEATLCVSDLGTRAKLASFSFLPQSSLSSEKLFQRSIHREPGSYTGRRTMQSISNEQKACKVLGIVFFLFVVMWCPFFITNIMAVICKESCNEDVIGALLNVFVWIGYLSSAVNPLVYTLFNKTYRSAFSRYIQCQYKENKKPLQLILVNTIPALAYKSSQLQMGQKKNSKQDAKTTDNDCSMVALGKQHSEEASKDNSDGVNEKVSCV
# Sequence of human Serotonin, 5-Hydroxytryptamine Receptor 5A (5HT5A), HTR5A (gene 3361) (P47898 whole entry, looked up): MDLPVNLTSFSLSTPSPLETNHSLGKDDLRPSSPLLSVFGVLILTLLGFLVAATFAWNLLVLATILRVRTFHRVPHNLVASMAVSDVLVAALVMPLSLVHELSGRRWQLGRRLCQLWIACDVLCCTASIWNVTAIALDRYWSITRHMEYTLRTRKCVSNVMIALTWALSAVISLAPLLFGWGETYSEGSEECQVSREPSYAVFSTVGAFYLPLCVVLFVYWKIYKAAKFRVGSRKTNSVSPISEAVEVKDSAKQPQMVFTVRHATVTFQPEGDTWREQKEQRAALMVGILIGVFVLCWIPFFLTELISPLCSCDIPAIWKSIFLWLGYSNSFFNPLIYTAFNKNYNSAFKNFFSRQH
# Sequence of human Adrenergic, Beta 1 Receptor (Adrb1), ADRB1 (gene 153) (P08588 whole entry, looked up): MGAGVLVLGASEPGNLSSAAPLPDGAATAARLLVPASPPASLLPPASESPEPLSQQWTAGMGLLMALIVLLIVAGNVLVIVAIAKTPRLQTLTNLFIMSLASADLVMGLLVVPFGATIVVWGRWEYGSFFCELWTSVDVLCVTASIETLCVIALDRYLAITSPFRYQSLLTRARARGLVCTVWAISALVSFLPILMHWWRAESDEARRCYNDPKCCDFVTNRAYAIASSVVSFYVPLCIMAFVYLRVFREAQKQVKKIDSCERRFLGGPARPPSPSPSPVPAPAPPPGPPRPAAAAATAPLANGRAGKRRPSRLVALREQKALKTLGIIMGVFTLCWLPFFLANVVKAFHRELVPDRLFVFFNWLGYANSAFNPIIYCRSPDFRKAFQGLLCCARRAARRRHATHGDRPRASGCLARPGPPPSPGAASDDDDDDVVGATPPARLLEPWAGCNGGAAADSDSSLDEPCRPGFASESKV
structure (smiles),measurement,setting,value
c1ccc2sc(SNC3CCCCC3)nc2c1,outcome,[1],inactive
O=C(N[C@H]1CN2CCC1CC2)c1ccc2c(c1)OCCO2,outcome,[2],inactive
O=[N+]([O-])c1cccc2ccccc12,outcome,[1],inactive
CC(C=O)Cc1ccc2c(c1)OCO2 (centres undefined),AC50,[1],25 µM (active)
COc1ccc(N)cc1,AC50,[1],26 µM (active)
[Cl][Sn]([c]1ccccc1)([c]1ccccc1)[c]1ccccc1,outcome,[1],inactive
same,outcome,[3],inactive
O=C1c2ccccc2C(=O)C1C(=O)C(c1ccccc1)c1ccc(Cl)cc1 (centres undefined),outcome,[1],inactive
O=c1oc2ccccc2c(O)c1C(CC(O)c1ccc(-c2ccc(Br)cc2)cc1)c1ccccc1 (centres undefined),AC50,[1],1.31 µM (active)
same,AC50,[4],9.92 µM (active)
same,outcome,[5],inactive
same,AC50,[6],23.9 µM (active)
O=C(CBr)c1ccc(O)cc1,outcome,[2],inactive
O=C1C=CC(=O)c2ccccc21,AC50,[7],25 µM (active)
same,AC50,[5],37.8 µM (active)
OC(Cc1ccccc1Cl)(Cn1cncn1)C1(Cl)CC1 (centres undefined),outcome,[7],inactive
O=C1C[C@@H]2OCC=C3CN4CC[C@]56c7ccccc7N1[C@H]5[C@H]2[C@H]3C[C@H]46,outcome,[5],inactive
CC(C)O.CC(C)O.OCCN(CCO)CCO.OCCN(CCO)CCO.[Ti],AC50,[2],6.5 µM (active)
same,outcome,[8],inactive
N#Cc1cccnc1,outcome,[2],inactive
same,outcome,[9],inactive
CCN(N=O)C(N)=O,outcome,[4],inactive
Nc1ncn[nH]1,outcome,[1],inactive
Cc1ccccc1OP(=O)(Oc1ccccc1C)Oc1ccccc1C,outcome,[6],inactive
C=CC(=O)NC(C)(C)CC(C)=O,AC50,[1],21.4 µM (active)
CCCCCCCCCCCCc1cccc(S(=O)(=O)O)c1,AC50,[2],9.17 µM (active)
same,AC50,[1],5.06 µM (active)
same,AC50,[7],10.6 µM (active)
same,AC50,[10],10.5 µM (active)
same,AC50,[4],22.5 µM (active)
same,AC50,[11],13.7 µM (active)
same,AC50,[12],14.3 µM (active)
same,AC50,[13],9.54 µM (active)
same,AC50,[14],6.82 µM (active)
